FLuc modulator: firefly luciferase modulation, counter-screen for miR-21 project; P08659; purified FLuc, Km substrates, luminescence inhibition; Potency, µM (series often up to 57.5 µM), for inactives: at the highest dose activity change, negative = inhibition, most hits filed as inhibitors; 360,000 tested, 6.9% active;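 further: plate controls were vehicle for no effect and reference inhibitor for full effect; nearly all actives have a fitted effect of over 55% in size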
Target sequence (P08659 whole entry, looked up): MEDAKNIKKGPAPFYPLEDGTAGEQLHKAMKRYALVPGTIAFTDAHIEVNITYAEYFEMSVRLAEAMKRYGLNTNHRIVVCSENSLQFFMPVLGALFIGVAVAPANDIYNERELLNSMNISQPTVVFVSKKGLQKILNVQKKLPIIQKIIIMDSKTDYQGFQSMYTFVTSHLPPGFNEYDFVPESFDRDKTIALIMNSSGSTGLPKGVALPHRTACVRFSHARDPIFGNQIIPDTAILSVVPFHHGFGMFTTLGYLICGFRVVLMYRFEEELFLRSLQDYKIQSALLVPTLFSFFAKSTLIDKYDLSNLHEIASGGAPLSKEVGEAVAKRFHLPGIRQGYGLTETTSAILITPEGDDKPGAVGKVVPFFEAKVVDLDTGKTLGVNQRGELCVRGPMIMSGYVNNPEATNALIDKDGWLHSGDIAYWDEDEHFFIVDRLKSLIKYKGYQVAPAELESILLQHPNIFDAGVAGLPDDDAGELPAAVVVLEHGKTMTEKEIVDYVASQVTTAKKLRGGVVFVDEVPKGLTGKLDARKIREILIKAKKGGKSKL
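Purified P. pyralis luciferase (10nM final) with 10uM D-luciferin and 10uM ATP (Km levels) in 50mM Tris acetate pH 7.5, 10mM Mg acetate, 0.01% Tween-20, 0.05% BSA; qHTS 6-point titration, ~60 µM downward; luminescence read.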
ELG1 genotox: induces genotoxicity in HEK293T cells with luciferase-tagged ELG1; HEK293T ELG1-luciferase reporter, luminescence, 16 h; Potency, µM (highest dose often 46 µM), for the others: at the top dose activity change, positive = activation, hits mostly activators; 330,000 tested, 1.3% active; further: % of control where 0% means no effect; nearly all actives have a fitted effect of over 60% in size
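HEK293T cells expressing luciferase-tagged ELG1 were treated with compound or DMSO for 16 hr at 37°C. Luciferase activity was then read after 30 min with ONE-Glo at room temperature; rising signal flags genetic stress.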
NPC1 promoter act: NPC1 promoter activation. Potency, µM (highest dose often 9.22 µM), for inactives: at the highest dose activation, actives largely listed as activators. AID 485313. Huh7 NPC1 promoter luciferase reporter, 24 h. 320,000 tested, 2.4% active; further: % of control where 0% means no effect; nearly all actives have a fitted effect of over 60% in size
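Stably transfected Huh7 (NPC1 promoter→luciferase), 1500 cells/well in Opti-MEM + 10% FBS, 2 h settle, then compound 24 h at 37 °C. Luminescence after 10 min with Amplite reagent.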
Rab9 prom act: activators of Rab9 promoter; Huh7 Rab9 promoter-luciferase reporter, luminescence, 24 h; Potency, µM (top dose mostly 9.22 µM), for inactives: at the highest dose activation, negative = inhibition, usual class: activators; 320,000 tested, 2.8% active; AID 485297; further: % of control where 0% means no effect; nearly all actives have a fitted effect of over 60% in size
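Luminescence read-out: Huh7 cells stably expressing Rab9-luciferase, treated 24 h with compound at 37 °C, then lysed with luciferase reagent for 10 min at ambient before reading.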
KinaseGlo FLuc: blocks Kinase-Glo luciferase, a counter-screen artifact; Kinase-Glo luciferase, ATP luminescence, 8 min; Potency, µM (highest dose often 38.3 µM), without a hit: top-dose activity change, negative = inhibition, hits mostly inhibitors; 200,000 tested, 0.28% active; AID 1379; further: on the % scale 0 is the no-effect control and ±100 the full control effect; nearly all actives have a fitted effect of over 60% in size
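Compounds were added to a substrate mix at pH 7.2 (50 mM imidazole, 10 uM ATP, within the enzyme's linear range), followed by Kinase-Glo detection reagent; luminescence was measured after 8 minutes at ambient temperature.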
SMN2 splice up: SMN2 splice variant enhancement; Potency, µM (top dose mostly 46.1 µM), for inactives: at the highest dose activity change, positive = activation, actives largely listed as activators; HEK293 SMN2-luciferase splicing reporter, luminescence, 30-36 h; 210,000 tested, 2.8% active; further: % of control where 0% means no effect; nearly all actives have a fitted effect of over 55% in size
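qHTS luciferase splicing reporter: luminescence rises when SMN2 exon 7 is included in transfected HEK293 cells. Compound exposure lasted 30-36 h at 37C, with 4.5 mM final sodium butyrate as control, followed by a ONE-Glo read.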
The depositor's hits bear a star; ? = inconclusive; / = no result given; ! = a repeat was not active. This is a sample that favours compounds with a hit; in the whole collection about 7.5% have one here. The call rests on the fitted dose curve; in most records, active means well fitted curve in the direction sought with a large enough effect; inconclusive means small, poorly fitted or top-dose-only effect, or another doubt; inactive means no such curve, though single readings can be large; an effect the other way counts as inactive or inconclusive. Potency means the concentration at half of the fitted maximal effect.

SMILES | FLuc modulator | ELG1 genotox | NPC1 promoter act | Rab9 prom act | KinaseGlo FLuc | SMN2 splice up
COc1ccc(CNC(=O)c2cc(-c3cccc(Cl)c3)on2)cc1 | -2% | / | / | / | / | -9%
NS(=O)(=O)c1ccc(NC(=S)N2CCN(C(=O)C3CCCO3)CC2)cc1 (configuration not stated) | 4.8µM* | -13% | 16% | 0% | / | /
C/C(=N/NC(=O)c1ccc2c(c1)OCO2)c1cccc([N+](=O)[O-])c1 | 6µM* | 8.2µM* | 2µM* | 2.2µM* | / | /
CN1CCC(CNC(=O)c2ccc(Cc3nc4ccccc4[nH]3)cc2)CC1 | / | / | / | / | -4% | /
COC(=O)c1c(NC(=O)c2ccco2)sc(C(=O)Nc2ccc(F)cc2)c1C | -2% | ? | 1.6µM* | 1.6µM* | 1% | ?
CNC(C)C#Cc1c(-c2cc(OC)c(OC)c(OC)c2)noc1C (configuration not stated) | 0% | 9% | -4% | -1% | / | /
COc1cccc(-c2cc3onc(-c4ccccc4)c3c(=O)n2C)c1 | 0.85µM* | ? | 0.71µM* | 0.4µM* | / | /
O=C(CSc1nnc(-c2ccc(O)cc2)o1)Nc1ccccc1Br | / | 10µM* | 2.8µM* | 3.2µM* | / | /
COc1ccccc1N1C(=O)S/C(=C\c2cc(C)n(C)c2C)C1=O | 12µM* | ? | 3.5µM* | 2.5µM* | 1% | 14µM*
O=[N+]([O-])c1cnc2nc(-c3ccncc3)nn2c1O | 21µM* | -1% | 0% | 1% | 11µM* | -6%
CC1CCc2nc3sc4c(c3c(N)c2C1)CCCC4 (configuration not stated) | 3.8µM* | 3% | ? | 25% | -4% | ?
O=C(Cc1ccccc1)N(Cc1cccnc1)c1nc2c(F)cccc2s1 | -9% | / | / | / | / | /
COc1cccc2c1cc1c(=O)n(CC(=O)N3CCN(c4cccc(C(F)(F)F)c4)CC3)nc(C)n12 | -5% | / | / | / | / | 0%
CCN(CC)CCNC(=O)c1ccc(NC(=O)c2cn(-c3ccccc3)nc2-c2cccs2)cc1 | 8.5µM* | -11% | 1% | -2% | -21% | -113%
Cc1ccc(NC(=S)NNC(=O)Nc2ccccc2)cc1 | 2.4µM* | ? | ? | 3.2µM* | -8% | 13µM*
Cc1ccc(C(=O)Nc2cccc(-c3nc4ncccc4o3)c2)cc1 | 13µM* | -19% | 29% | 6% | / | /
CCn1c(-c2cc(-c3ccccc3OC)nc3ccccc23)n[nH]c1=S | 1% | -8% | -1% | 0% | 4% | 20%
COc1ccccc1CCNC(=O)CCc1c(C)c2cc3c(C)coc3cc2oc1=O | -2% | / | / | / | / | 11%
Cc1ccnc(NC(=O)C2COc3ccccc3O2)c1 (configuration not stated) | 9.5µM* | ? | 2.8µM* | 3.5µM* | -9% | ?
CC(C)c1nn2c(=O)cc(COC(=O)c3cccc(NC(=O)c4cccs4)c3)nc2s1 | 1% | / | / | / | / | /
CCOc1ccc(CNC(=O)C2=Cc3cc(Br)ccc3OC2)cc1OC | -8% | / | / | / | / | /
COc1ccc(OC)c(C(=O)CSc2ncc3c(n2)-c2ccccc2N(Cc2ccccc2C)S3(=O)=O)c1 | 3% | / | / | / | / | /
Cn1c(N)c(C(=O)c2cc(-c3ccccc3)nc3ccccc23)c(=O)n(C)c1=O | 5.4µM* | ? | 14% | 9% | -12% | 11µM*
CCc1ccc2oc(C(=O)Nc3sc4c(c3C(=O)NC)CCCC4)cc(=O)c2c1 | 3% | / | / | / | / | 7%
O=C(Nc1nc(-c2ccccn2)cs1)c1ncc(Cl)c(Cl)c1Cl | ? | -10% | -5% | -2% | -3% | -10%
SMILES | FLuc modulator | ELG1 genotox | NPC1 promoter act | Rab9 prom act | KinaseGlo FLuc | SMN2 splice up
Cc1cccc(NC(=O)C2CCCN(S(=O)(=O)c3c(C)n[nH]c3C)C2)c1 (configuration not stated) | -2% | / | / | / | / | -22%
Cc1ccc(C(=O)/C=C/c2ccccc2)o1 | 2.4µM* | -1% | -4% | -4% | -8% | -22%
Cc1cc(C)c2nc(SCC(=O)N3CC(=O)Nc4ccccc43)c(C#N)cc2c1 | 12µM* | 12% | -19% | -31% | -6% | -58%
COc1ccc(/C=N/Nc2ccccn2)cc1O | 6.7µM* | ? | ? | ? | / | /
COc1ccccc1NC(=O)N1CCCC1C(=O)NCc1ccccc1Cl (configuration not stated) | 1% | -3% | -2% | 3% | / | /
COc1cc2[nH]c(=O)n(Cc3ccc(C(=O)NCc4ccccc4)cc3)c(=O)c2cc1OC | 6% | / | / | / | / | 5%
COn1c(-c2ccccc2)nc2ccc(Cl)cc21 | 12µM* | 14% | ? | ? | -7% | 28%
COc1ccccc1/C=C/C(=O)Nc1cccnc1Cl | 27µM* | 18% | ? | 29% | / | /
O=C(COc1ccc(S(=O)(=O)NCc2ccccc2)cc1Cl)NCc1ccncc1 | -2% | -3% | -1% | ? | / | /
CCc1sc(C(=O)Nc2ncccc2C)cc1C | ? | 23% | 22% | 25% | / | /
COc1cccc(/C=C2\SC(=O)N(CC(=O)NC3C=CS(=O)(=O)C3)C2=O)c1 (configuration not stated) | 27µM* | -7% | -4% | 6% | / | /
CCOc1ccccc1Nc1nc(-c2cccc(Cl)c2)c2c(n1)-c1ccccc1OC2 | 11µM* | / | / | / | / | /
COc1cc(NC(=O)Cn2c(-c3ccccc3)cc(C(C)=O)c2C)cc(OC)c1 | 1% | / | / | / | / | /
Cc1ccccc1CCNC(=O)c1ccc2c(c1)nc1n2CCCCC1 | 0.54µM* | / | / | / | / | /
O=C(Oc1ccc(Cl)cc1)c1cc(-c2ccc3c(c2)OCCO3)on1 | 6µM* | / | / | / | / | /
CCOC(=O)c1cc(-c2ccccc2)n(CCCC(=O)Nc2ccccc2C)c1C | 6% | / | / | / | / | /
Fc1ccc(SCCc2ccccn2)cc1 | 17µM* | ? | 22% | ? | / | /
CNC(=O)[C@H](C)/C=C(\c1cccnc1)C(NC(=O)OCc1ccccc1)c1ccc(C(=O)OC)cc1 (some centres not stated) | / | / | / | / | -4% | -5%
O=C(Cn1nc2ccccc2n1)N/N=C/c1cc(Cl)cc([N+](=O)[O-])c1O | ? | 6% | -1% | -3% | -3% | -23%
Cc1ccccc1-c1cc(=O)c2ccccc2o1 | / | 7% | / | / | / | /
O=[N+]([O-])c1cccc(N/N=C/c2cc([N+](=O)[O-])ccc2O)c1 | ? | ? | ? | 30% | 6% | 20%
Cc1ccc(C2=CC(c3ccccc3F)n3c(nc4ccccc43)N2)cc1C (configuration not stated) | 6µM* | / | / | / | / | /
CC1(C)O[C@@H]2[C@@H](O1)C(c1ccccc1)(c1ccccc1)OP(=O)(O)OC2(c1ccccc1)c1ccccc1 | / | / | / | / | 0% | 10%
CCOc1ccc(CNC(=O)c2ccc3nc(C(C)C)oc3c2)cc1 | -2% | / | / | / | / | /

From PubChem
